Data on nine molecules can be found in PubChem BioAssay (NCI).

A short description of assay [1]: NCI Yeast Anticancer Drug Screen. Data for the rad50 strain (AID 155).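 Also: 0% = growth of vehicle-only cultures of the same strain.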 The settings on record: S. cerevisiae rad50 strain growth inhibition, active compounds read high. The gist of the method: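 Genetically altered yeast (DNA repair pathway); compound treatment; growth inhibition vs vehicle ctrl.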
Assay [2] can be described thus: NCI Yeast Anticancer Drug Screen. Data for the mec2-1 strain (AID 157). Conditions: S. cerevisiae mec2-1 strain, active compounds read high. The gist of the method: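 Readout is yeast growth inhibition, normalised to vehicle-treated controls, in the mec2-1 strain exposed to compound.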
Assay [3] can be described thus: NCI Yeast Anticancer Drug Screen. Data for the sgs1 mgt1 strain (AID 161).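 Also: 0% = growth of cultures given vehicle only.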 The settings on record: S. cerevisiae sgs1 mgt1 strain, active compounds read high. The gist of the method:
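Percent growth inhibition was derived by comparing compound-exposed mutant yeast with vehicle-exposed cultures. The strain carries alterations in DNA damage repair.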

Assay [4] is described as follows: NCI Yeast Anticancer Drug Screen. Data for the cln2 rad14 strain (AID 165).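 Also: 0% = growth equal to vehicle treated cultures.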 The settings on record: S. cerevisiae cln2 rad14 strain, active compounds read high. The gist of the method: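 Relative to vehicle controls, growth inhibition of compound-treated cln2 rad14 yeast was recorded.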
A short description of assay [5]: NCI Yeast Anticancer Drug Screen. Data for the bub3 strain (AID 167). The settings on record: S. cerevisiae bub3 mutant strain, active compounds read high. The gist of the method: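 Yeast carrying a defined mutation is treated with each compound, and growth is compared with that of vehicle-exposed cells to give inhibition.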
Assay [6] can be described thus: NCI Yeast Anticancer Drug Screen. Data for the mlh1 rad18 strain (AID 175). The settings on record: S. cerevisiae mlh1 rad18 strain growth inhibition, active compounds read high. The gist of the method: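 Test agents were incubated with a yeast strain of defined genotype (DNA damage repair defect). Inhibition of growth was derived by comparison with vehicle-exposed cultures.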

Setting [7] is: at 5.0 µM (retest, dose inferred, filed as 0.5).
The mark [8] stands for this setting: at 50.0 µM (retest, dose inferred, filed as 5.0).

About 79,000 compounds went through this panel and 15% of them were active in at least one assay; those are over-represented in the sample as a whole. Unmarked numbers belong to inactive results. Active and inactive are the calls of the source. Rule as the data show it: active = growth inhibition above about 70%; inactive = the rest.

With `Cc1ccc2c(ccc3ccccc32)c1`, the growth inhibition in assay [1] (setting [7]) was -23%; in assay [1] (setting [8]), 42%; in assay [1] (at 50.0 µM), 74.3% (active); in assay [2] (setting [7]), 1%; in assay [2] (setting [8]), 10%; in assay [2] (at 50.0 µM) it was 16.4%. Besides, the growth inhibition is -7% in assay [3] (setting [7]); 16% in assay [3] (setting [8]); 57.5% in assay [3] (at 50.0 µM); -25% in assay [4] (setting [7]); -12% in assay [4] (setting [8]); 10.2% in assay [4] (at 50.0 µM). The growth inhibition was -15% in assay [5] (setting [7]); 38% in assay [5] (setting [8]); 71% (active) in assay [5] (at 50.0 µM); -67% in assay [6] (setting [7]); 39% in assay [6] (setting [8]); 34.6% in assay [6] (at 50.0 µM).
`CC(C)C(O)(C(=O)OCN1C(=O)C2C3C=CC(C2C1=O)C1C2C(=O)N(COC(=O)C(O)(C(C)C)C(C)O)C(=O)C2C31)C(C)O` (configuration not stated): the growth inhibition is 0% in assay [1] (setting [7]); -7% in assay [1] (setting [8]); 28.5% in assay [1] (at 50.0 µM); -2% in assay [2] (setting [7]); 11% in assay [2] (setting [8]); 52% in assay [2] (at 50.0 µM). In addition, the growth inhibition in assay [3] (setting [7]) is -7%; in assay [3] (setting [8]) it was 17%; in assay [3] (at 50.0 µM), 37.9%; in assay [4] (setting [7]), 0%; in assay [4] (setting [8]), -2%; in assay [4] (at 50.0 µM) it was 18.1%. Moreover, the growth inhibition in assay [5] (setting [7]) was 5%; in assay [5] (setting [8]), 9%; in assay [5] (at 50.0 µM), -2%; in assay [6] (setting [7]), -3%; in assay [6] (setting [8]), 2%; in assay [6] (at 50.0 µM), 30.6%.
Turning to `CCOC(=O)C(=Cn1c(=S)[nH]c2ccc([N+](=O)[O-])cc21)C(=O)OCC`, the growth inhibition was 33% in assay [1] (setting [7]); 53% in assay [1] (setting [8]); -36.2% in assay [1] (at 50.0 µM); 17% in assay [2] (setting [7]); 22% in assay [2] (setting [8]); -35.2% in assay [2] (at 50.0 µM). The growth inhibition was 33% in assay [3] (setting [7]); 41% in assay [3] (setting [8]); 0.75% in assay [3] (at 50.0 µM); 20% in assay [4] (setting [7]); 25% in assay [4] (setting [8]); 13.9% in assay [4] (at 50.0 µM). For the same molecule, the growth inhibition in assay [5] (setting [7]) was 26%; in assay [5] (setting [8]) it was 29%; in assay [5] (at 50.0 µM) it was -37.2%; in assay [6] (setting [7]) it was 33%; in assay [6] (setting [8]), 46%; in assay [6] (at 50.0 µM) it was -40.2%.
In the case of `O=C(Nc1ccc(-c2cn3ccccc3n2)cc1)c1cc(Br)ccc1O`, the growth inhibition in assay [1] (setting [7]) was 4%; in assay [1] (setting [8]), 15%; in assay [1] (at 50.0 µM) it was -21.6%; in assay [2] (setting [7]), 5%; in assay [2] (setting [8]), 7%; in assay [2] (at 50.0 µM) it was -28.6%. The growth inhibition is 12% in assay [3] (setting [7]); 9% in assay [3] (setting [8]); -13.8% in assay [3] (at 50.0 µM); 33% in assay [4] (setting [7]); -9% in assay [4] (setting [8]); 39.9% in assay [4] (at 50.0 µM). For the same molecule, the growth inhibition in assay [5] (setting [7]) is 5%; in assay [5] (setting [8]) it was 6%; in assay [5] (at 50.0 µM), -24.4%; in assay [6] (setting [7]) it was 5%; in assay [6] (setting [8]), 13%; in assay [6] (at 50.0 µM), -29.8%.
`COc1cccc2c1C(=O)c1c(O)c(CCl)cc(O)c1C2=O`: the growth inhibition in assay [1] (setting [7]) is 44%; in assay [1] (setting [8]), 97% (active); in assay [1] (at 50.0 µM), 94% (active); in assay [2] (setting [7]) it was 23%; in assay [2] (setting [8]), 91% (active); in assay [2] (at 50.0 µM) it was 76.5% (active). Besides, the growth inhibition in assay [3] (setting [7]) is 47%; in assay [3] (setting [8]), 96% (active); in assay [3] (at 50.0 µM), 95.2% (active); in assay [4] (setting [7]) it was 17%; in assay [4] (setting [8]), 96% (active); in assay [4] (at 50.0 µM) it was 91.5% (active). Further, the growth inhibition in assay [5] (setting [7]) is 3%; in assay [5] (setting [8]) it was 49%; in assay [5] (at 50.0 µM) it was 21.8%; in assay [6] (setting [7]), 35%; in assay [6] (setting [8]), 97% (active); in assay [6] (at 50.0 µM) it was 94.6% (active).
Regarding `Clc1ccc(C(CCOc2ccccc2Br)Cn2ccnc2)c(Cl)c1` (configuration not stated), the growth inhibition in assay [1] (setting [7]) was 89% (active); in assay [1] (setting [8]) it was 98% (active); in assay [1] (at 50.0 µM), 99.7% (active); in assay [2] (setting [7]), 75% (active); in assay [2] (setting [8]), 99% (active); in assay [2] (at 50.0 µM), 99.7% (active). Also, the growth inhibition in assay [3] (setting [7]) was 82% (active); in assay [3] (setting [8]), 99% (active); in assay [3] (at 50.0 µM), 99.7% (active); in assay [4] (setting [7]), 68%; in assay [4] (setting [8]), 99% (active); in assay [4] (at 50.0 µM), 97% (active). Also, the growth inhibition in assay [5] (setting [7]) is 89% (active); in assay [5] (setting [8]), 99% (active); in assay [5] (at 50.0 µM), 99.7% (active); in assay [6] (setting [7]) it was 79% (active); in assay [6] (setting [8]), 99% (active); in assay [6] (at 50.0 µM), 95.3% (active).
Regarding `CCN(CC)c1ccc(N=Nc2ccc(-c3nc4ccc[n+](C)c4s3)cc2)cc1`, the growth inhibition in assay [1] (setting [7]) is 99% (active); in assay [1] (setting [8]) it was 99% (active); in assay [1] (at 50.0 µM), 89.6% (active); in assay [2] (setting [7]) it was 99% (active); in assay [2] (setting [8]), 99% (active); in assay [2] (at 50.0 µM) it was 88.8% (active). The growth inhibition in assay [3] (setting [7]) is 99% (active); in assay [3] (setting [8]) it was 99% (active); in assay [3] (at 50.0 µM), 88.2% (active); in assay [4] (setting [7]), 100% (active); in assay [4] (setting [8]), 100% (active); in assay [4] (at 50.0 µM), 88.2% (active). Moreover, the growth inhibition in assay [5] (setting [7]) was 99% (active); in assay [5] (setting [8]) it was 99% (active); in assay [5] (at 50.0 µM), 91.1% (active); in assay [6] (setting [7]) it was 99% (active); in assay [6] (setting [8]), 99% (active); in assay [6] (at 50.0 µM), 88.8% (active).
In the case of `CC(=O)OCc1ccc([N+](=O)[O-])o1`, the growth inhibition in assay [1] (setting [7]) is 2%; in assay [1] (setting [8]), 78% (active); in assay [1] (at 50.0 µM), 96.3% (active); in assay [2] (setting [7]), -7%; in assay [2] (setting [8]), 22%; in assay [2] (at 50.0 µM), 98.3% (active). Also, the growth inhibition in assay [3] (setting [7]) was 3%; in assay [3] (setting [8]), 67%; in assay [3] (at 50.0 µM) it was 64.3%; in assay [4] (setting [7]) it was 0%; in assay [4] (setting [8]), 96% (active); in assay [4] (at 50.0 µM), 98.2% (active). Moreover, the growth inhibition in assay [5] (setting [7]) is -2%; in assay [5] (setting [8]), 73% (active); in assay [5] (at 50.0 µM), 98.9% (active); in assay [6] (setting [7]) it was 1%; in assay [6] (setting [8]) it was 86% (active); in assay [6] (at 50.0 µM), 98% (active).
With `COC(=O)/C=C/c1c2ccccc2cc2ccccc12`, the growth inhibition is 11% in assay [1] (setting [7]); 28% in assay [1] (setting [8]); 14.8% in assay [1] (at 50.0 µM); 13% in assay [2] (setting [7]); 39% in assay [2] (setting [8]); 25.2% in assay [2] (at 50.0 µM). For the same molecule, the growth inhibition is 18% in assay [3] (setting [7]); 46% in assay [3] (setting [8]); 64.3% in assay [3] (at 50.0 µM); 8% in assay [4] (setting [7]); 24% in assay [4] (setting [8]); 39.8% in assay [4] (at 50.0 µM). For the same molecule, the growth inhibition in assay [5] (setting [7]) is 9%; in assay [5] (setting [8]) it was 28%; in assay [5] (at 50.0 µM), 37%; in assay [6] (setting [7]) it was 6%; in assay [6] (setting [8]), 36%; in assay [6] (at 50.0 µM), 75.3% (active).
